This passage reports growth inhibition results from PubChem BioAssay (NCI).

This is part of a sample that, as a whole, favours compounds with a hit. Of some 79,000 tested, about 15% had one in any assay. Unmarked numbers belong to inactive results. The source made the active and inactive calls. Rule as the data show it: active = growth inhibition above about 70%; inactive = the rest.

Experiment [1] can be described thus: NCI Yeast Anticancer Drug Screen. Data for the rad50 strain (AID 155).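 Also: 0% = growth of vehicle-only cultures of the same strain.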 The note with it: S. cerevisiae rad50 strain growth inhibition, hits give high values. The gist of the method: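 Compounds were tested on a yeast strain with an engineered DNA damage repair alteration; the reported value is growth inhibition normalised to vehicle treatment.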
Experiment [2] in a line: NCI Yeast Anticancer Drug Screen. Data for the mec2-1 strain (AID 157). The note with it: S. cerevisiae mec2-1 strain, hits give high values. The gist of the method: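 Using mec2-1 yeast: add compound, measure growth, express inhibition versus vehicle-treated cultures.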
Experiment [3] is described as follows: NCI Yeast Anticancer Drug Screen. Data for the sgs1 mgt1 strain (AID 161).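 Also: 0% = growth of cultures given vehicle only.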 The note with it: S. cerevisiae sgs1 mgt1 strain, hits give high values. The gist of the method:
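Growth of a repair-deficient yeast mutant was monitored after compound treatment and expressed as inhibition relative to vehicle-treated cultures.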

The nature of experiment [4]: NCI Yeast Anticancer Drug Screen. Data for the cln2 rad14 strain (AID 165).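 Also: 0% = growth equal to vehicle treated cultures.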 The note with it: S. cerevisiae cln2 rad14 strain, hits give high values. The gist of the method:
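Yeast strain cln2 rad14, bearing defects in cell cycle control and DNA repair, serves as the test system; values reflect growth inhibition compared with vehicle.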

Experiment [5] in a line: NCI Yeast Anticancer Drug Screen. Data for the bub3 strain (AID 167). The note with it: S. cerevisiae bub3 mutant strain, hits give high values. The procedure, abridged: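 Growth of a checkpoint-deficient yeast mutant is measured after compound exposure. Values represent inhibition relative to vehicle.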
The nature of experiment [6]: NCI Yeast Anticancer Drug Screen. Data for the mlh1 rad18 strain (AID 175). The note with it: S. cerevisiae mlh1 rad18 strain growth inhibition, hits give high values. The procedure, abridged: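 Steps: expose repair-defective yeast to compound; measure growth; express inhibition against vehicle-treated controls.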
Where [7] appears, read: at 5.0 µM (retest, dose inferred, filed as 0.5).
[8] abbreviates: at 50.0 µM (retest, dose inferred, filed as 5.0).

As for `CCCCOC(=O)/C=C\C(=O)NC(N)=O`, the growth inhibition was 4% in experiment [1] (setting [7]); 9% in experiment [1] (setting [8]); -1% in experiment [2] (setting [7]); 7% in experiment [2] (setting [8]); 5% in experiment [3] (setting [7]); 18% in experiment [3] (setting [8]). The growth inhibition in experiment [4] (setting [7]) was -3%; in experiment [4] (setting [8]), 1%; in experiment [5] (setting [7]), 0%; in experiment [5] (setting [8]), 6%; in experiment [6] (setting [7]), -21%; in experiment [6] (setting [8]), 18%.
For `Oc1ccc(Cc2ccccc2Cl)c(O)c1`, the growth inhibition was 1% in experiment [1] (setting [7]); 99% (active) in experiment [1] (setting [8]); -4% in experiment [2] (setting [7]); 99% (active) in experiment [2] (setting [8]); -3% in experiment [3] (setting [7]); 99% (active) in experiment [3] (setting [8]). The growth inhibition in experiment [4] (setting [7]) is 1%; in experiment [4] (setting [8]), 98% (active); in experiment [5] (setting [7]) it was -1%; in experiment [5] (setting [8]), 99% (active); in experiment [6] (setting [7]) it was -22%; in experiment [6] (setting [8]), 98% (active).
Regarding `CN(C)c1ccc(/C=C\C(=O)c2ccccc2)cc1`, the growth inhibition in experiment [1] (setting [7]) is 7%; in experiment [1] (setting [8]), 57%; in experiment [2] (setting [7]), 1%; in experiment [2] (setting [8]) it was 28%; in experiment [3] (setting [7]), 6%; in experiment [3] (setting [8]), 75% (active). Also, the growth inhibition is 13% in experiment [4] (setting [7]); 15% in experiment [4] (setting [8]); 8% in experiment [5] (setting [7]); 77% (active) in experiment [5] (setting [8]); 32% in experiment [6] (setting [7]); 53% in experiment [6] (setting [8]).
For the compound `C=C1C(=O)OC2/C=C(\COC(C)=O)CCC(OC(C)=O)C3=CC(OC3=O)C12` (stereo unspecified), the growth inhibition was -0.4% in experiment [1] (at 50.0 µM unless noted); 10.4% in experiment [2] (at 50.0 µM unless noted); -22.2% in experiment [3] (at 50.0 µM unless noted); -6.5% in experiment [4] (at 50.0 µM unless noted); -30.1% in experiment [5] (at 50.0 µM unless noted).
The like results for `CC1CCC(c2cc(-c3ccccc3)n(-c3ccccc3)n2)CC1` (stereo unspecified) were, in that order, -6.25%, 6.05%, -2.35%, -26.4% and -17.4%.
Take `C/C(=N\NC(=S)N1CCN(c2ccccn2)CC1)c1cccc(C)n1`: the growth inhibition in experiment [1] (at 50.0 µM unless noted) is 90.3% (active); in experiment [2] (at 50.0 µM unless noted) it was 92.7% (active); in experiment [3] (at 50.0 µM unless noted), 91.8% (active); in experiment [4] (at 50.0 µM unless noted), 91.3% (active); in experiment [5] (at 50.0 µM unless noted) it was 89.5% (active).
For the compound `C[Si](C)(C)OC1CC(=O)OC1n1cc(F)c(=O)[nH]c1=O` (stereo unspecified), the growth inhibition is 56.8% in experiment [1] (at 50.0 µM unless noted); 81.6% (active) in experiment [2] (at 50.0 µM unless noted); 75.8% (active) in experiment [3] (at 50.0 µM unless noted); -1.15% in experiment [4] (at 50.0 µM unless noted); 21.8% in experiment [5] (at 50.0 µM unless noted).
On to `CC(=O)OC(C)C(=O)NCC(C)O` (stereo unspecified), for which the growth inhibition in experiment [1] (setting [7]) is -1%; in experiment [1] (setting [8]), 3%; in experiment [2] (setting [7]), -2%; in experiment [2] (setting [8]), 0%; in experiment [3] (setting [7]), -2%; in experiment [3] (setting [8]), 9%. Further, the growth inhibition was -1% in experiment [4] (setting [7]); -7% in experiment [4] (setting [8]); 5% in experiment [5] (setting [7]); 7% in experiment [5] (setting [8]); -33% in experiment [6] (setting [7]); 20% in experiment [6] (setting [8]).
As for `O=C(O)CSCC(=O)Nc1ccccc1Cl`, the growth inhibition in experiment [1] (at 50.0 µM unless noted) was -11.6%; in experiment [2] (at 50.0 µM unless noted), -10.3%; in experiment [3] (at 50.0 µM unless noted) it was 14.6%; in experiment [4] (at 50.0 µM unless noted), 6.05%; in experiment [5] (at 50.0 µM unless noted) it was 4.3%.
On the same counts, the results for `O/N=C/c1ccco1` are 1.2%, -9.85%, 7.75%, -1.15% and -6.55%.
With `COc1ccc(Nc2ccc3ccccc3c2)cc1`, the growth inhibition was 6% in experiment [1] (setting [7]); 0% in experiment [1] (setting [8]); -2% in experiment [2] (setting [7]); -1% in experiment [2] (setting [8]); -66% in experiment [3] (setting [7]); 50% in experiment [3] (setting [8]). Besides, the growth inhibition in experiment [4] (setting [7]) was -4%; in experiment [4] (setting [8]), -17%; in experiment [5] (setting [7]), 3%; in experiment [5] (setting [8]), 72% (active); in experiment [6] (setting [7]) it was -31%; in experiment [6] (setting [8]), -7%.
As for `N#CC(c1ccccc1)c1cccc2ccccc12` (stereo unspecified), the growth inhibition is 5% in experiment [1] (setting [7]); 68% in experiment [1] (setting [8]); 3% in experiment [2] (setting [7]); 35% in experiment [2] (setting [8]); 1% in experiment [3] (setting [7]); 74% (active) in experiment [3] (setting [8]). In addition, the growth inhibition in experiment [4] (setting [7]) was -4%; in experiment [4] (setting [8]) it was -4%; in experiment [5] (setting [7]), 7%; in experiment [5] (setting [8]), 59%; in experiment [6] (setting [7]), -25%; in experiment [6] (setting [8]), 56%.
Take `C[C@H]1CC(=O)[C@@]2(O)C#C/C=C\C#C[C@@H]3Nc4c(cc(O)c5c4C(=O)c4ccccc4C5=O)[C@]24O[C@]314`: the growth inhibition in experiment [1] (at 50.0 µM unless noted) is 78% (active); in experiment [2] (at 50.0 µM unless noted), 82% (active); in experiment [3] (at 50.0 µM unless noted) it was 85.2% (active); in experiment [4] (at 50.0 µM unless noted) it was 86.9% (active); in experiment [5] (at 50.0 µM unless noted), 85.8% (active).
Regarding `CCCCNc1ccc(Nc2ccccc2)cc1`, the growth inhibition in experiment [1] (setting [7]) was 1%; in experiment [1] (setting [8]), 95% (active); in experiment [2] (setting [7]), 1%; in experiment [2] (setting [8]) it was 96% (active); in experiment [3] (setting [7]), 14%; in experiment [3] (setting [8]), 97% (active). Besides, the growth inhibition in experiment [4] (setting [7]) was 1%; in experiment [4] (setting [8]), 87% (active); in experiment [5] (setting [7]) it was 2%; in experiment [5] (setting [8]) it was 97% (active); in experiment [6] (setting [7]), -40%; in experiment [6] (setting [8]), 94% (active).
Take `Cc1c(OCCCOc2ccc3c(=O)cc(-c4ccccc4)oc3c2C)ccc2c(=O)cc(-c3ccccc3)oc12`: the growth inhibition in experiment [1] (at 50.0 µM unless noted) is -35.6%; in experiment [2] (at 50.0 µM unless noted), -18.1%; in experiment [3] (at 50.0 µM unless noted) it was -13.7%; in experiment [4] (at 50.0 µM unless noted), 31.5%; in experiment [5] (at 50.0 µM unless noted) it was -39.9%.
In the case of `CC(C)C(C)(C)c1ccc(O)cc1`, the growth inhibition in experiment [1] (setting [7]) is -34%; in experiment [1] (setting [8]), 70% (active); in experiment [2] (setting [7]), -2%; in experiment [2] (setting [8]), 68%; in experiment [3] (setting [7]), 3%; in experiment [3] (setting [8]) it was 75% (active). Besides, the growth inhibition in experiment [4] (setting [7]) is 2%; in experiment [4] (setting [8]) it was 26%; in experiment [5] (setting [7]) it was 2%; in experiment [5] (setting [8]) it was 61%; in experiment [6] (setting [7]), 2%; in experiment [6] (setting [8]), 74% (active).
